Experimental findings from the supplement of paper PMC12645437, “Orthogonal IMiD-Degron Pairs Induce Selective Protein Degradation in Cells” (ACS Chemical Biology, 2025) are described below.

Whole data set: some 8,300 sequences, median “log2 fold change of degron read counts, EGFP-low vs EGFP+ sorted cells (limma voom), compound-induced degradation” near -1.1, cut for the highest 2% near 3.2. Many of the other results were omitted from the sample, so the highest values are more common in it than they were.

The assay concerns the target T1, CRBN, Q96SW2.
T1 chain: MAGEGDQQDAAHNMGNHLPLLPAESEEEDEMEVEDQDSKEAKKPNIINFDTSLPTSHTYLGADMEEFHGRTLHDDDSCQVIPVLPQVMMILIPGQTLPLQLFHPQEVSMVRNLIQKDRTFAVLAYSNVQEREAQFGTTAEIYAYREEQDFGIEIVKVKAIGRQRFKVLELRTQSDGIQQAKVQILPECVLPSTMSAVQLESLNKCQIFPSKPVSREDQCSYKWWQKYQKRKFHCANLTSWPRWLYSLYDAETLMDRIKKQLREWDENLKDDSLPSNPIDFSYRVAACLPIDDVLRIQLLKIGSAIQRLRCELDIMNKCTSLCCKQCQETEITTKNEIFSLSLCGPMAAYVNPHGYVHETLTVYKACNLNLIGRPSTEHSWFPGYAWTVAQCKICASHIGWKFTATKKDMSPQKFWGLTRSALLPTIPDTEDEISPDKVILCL
Nature of the assay: log2 fold change of degron read counts, EGFP-low vs EGFP+ sorted cells (limma voom), compound-induced degradation; higher = more compound-induced degradation of the degron-EGFP fusion; degrons are variants of IKZF1/3 zinc finger 2; compound dose not given here. As to conditions: Jurkat, 18 h.

Setting [1] is: compound: compound 19 (5-tert-butyl-thalidomide).
Where [2] appears, read: compound: compound 22 (5-morpholino-thalidomide).
[3] abbreviates: compound: compound 33 (diphenyl IMiD analogue).
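Further: pooled lentiviral library of zinc finger degron-EGFP fusions in mCherry-positive Jurkat cells, FACS-sorted after compound exposure, with degron abundance counted by next-generation sequencing.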

B1: 46F_47D_49N_50I_52G_53A_54Q_55F_67L_, Q9UKT9 (peptide)
chain: FDCNICGAQFTQKGNLLRHIKL
On to B1, for which the “log2 fold change of degron read counts” value under setting [1] was -0.355, the “log2 fold change of degron read counts” value under setting [2] was -0.127, the “log2 fold change of degron read counts” value under setting [3] was -0.237 and the “log2 fold change of degron read counts” value (compound: thalidomide) was 0.552.

B2: 46F_47R_49E_50Q_52G_53A_54L_55F_67L_, Q9UKT9 (peptide)
chain: FRCEQCGALFTQKGNLLRHIKL
On to B2, for which the “log2 fold change of degron read counts” value runs as follows: under setting [1], -3.49; under setting [2], -2.97; under setting [3], -0.178; (compound: thalidomide) -1.64.

B3: 46F_47R_49P_50I_52G_53H_54T_55F_67L_, Q9UKT9 (peptide)
chain: FRCPICGHTFTQKGNLLRHIKL
B3: the “log2 fold change of degron read counts” value runs as follows: under setting [1], -2.68; under setting [2], -2.91; under setting [3], -2.15; (compound: thalidomide) -2.02.

B4: 46F_47S_49E_50I_52G_53R_54Y_55F_67L_, Q9UKT9 (peptide)
chain: FSCEICGRYFTQKGNLLRHIKL
For B4, the “log2 fold change of degron read counts” value under setting [1] was -0.304, the “log2 fold change of degron read counts” value under setting [2] was -1.64, the “log2 fold change of degron read counts” value under setting [3] was -1.28 and the “log2 fold change of degron read counts” value (compound: thalidomide) was -1.44.

B5: 46F_47D_49N_50I_52G_53A_54R_55F_67L_, Q9UKT9 (peptide)
chain: FDCNICGARFTQKGNLLRHIKL
With B5, the “log2 fold change of degron read counts” value under setting [1] is 1.3, the “log2 fold change of degron read counts” value under setting [2] is 0.634, the “log2 fold change of degron read counts” value under setting [3] is -0.123 and the “log2 fold change of degron read counts” value (compound: thalidomide) is 1.24.

B6: 46L_47F_49P_50I_52G_53F_54M_55C_67L_, Q9UKT9 (peptide)
chain: LFCPICGFMCTQKGNLLRHIKL
With B6, the “log2 fold change of degron read counts” value reads like this: under setting [1], 2.71; under setting [2], 2.77; under setting [3], 2.05; (compound: thalidomide) 0.947.

B7: 46F_47Q_49P_50I_52G_53R_54D_55F_67L_, Q9UKT9 (peptide)
chain: FQCPICGRDFTQKGNLLRHIKL
Turning to B7, the “log2 fold change of degron read counts” value is -1.62 under setting [1], -1.68 under setting [2], 0.2 under setting [3] and 1.58 (compound: thalidomide).

B8: 46F_47E_49P_50Q_52G_53A_54V_55F_67L_, Q9UKT9 (peptide)
chain: FECPQCGAVFTQKGNLLRHIKL
Take B8: the “log2 fold change of degron read counts” value reads like this: under setting [1], -2.29; under setting [2], -2.41; under setting [3], 0.278; (compound: thalidomide) 0.0294.

B9: 46F_47G_49P_50I_52G_53A_54D_55F_67L_, Q9UKT9 (peptide)
chain: FGCPICGADFTQKGNLLRHIKL
On to B9, for which the “log2 fold change of degron read counts” value reads like this: under setting [1], 1.78; under setting [2], 0.634; under setting [3], 1.7; (compound: thalidomide) 0.267.

B10: 46F_47T_49P_50I_52G_53A_54D_55F_67L_, Q9UKT9 (peptide)
chain: FTCPICGADFTQKGNLLRHIKL
Take B10: the “log2 fold change of degron read counts” value runs as follows: under setting [1], -0.0637; under setting [2], 1.88; under setting [3], 2.02; (compound: thalidomide) 2.53.

B11: 46F_47T_49P_50I_52G_53A_54P_55F_67L_, Q9UKT9 (peptide)
chain: FTCPICGAPFTQKGNLLRHIKL
On to B11, for which the “log2 fold change of degron read counts” value under setting [1] was found to be 2.68, the “log2 fold change of degron read counts” value under setting [2] came to 3.44, the “log2 fold change of degron read counts” value under setting [3] came to 2.65 and the “log2 fold change of degron read counts” value (compound: thalidomide) was 3.25.

B12: 46F_47W_49N_50I_52G_53A_54P_55F_67L_, Q9UKT9 (peptide)
chain: FWCNICGAPFTQKGNLLRHIKL
In the case of B12, the “log2 fold change of degron read counts” value reads like this: under setting [1], 2.88; under setting [2], 2.66; under setting [3], 1.69; (compound: thalidomide) 0.25.

B13: 46F_47H_49P_50I_52G_53A_54P_55F_67L_, Q9UKT9 (peptide)
chain: FHCPICGAPFTQKGNLLRHIKL
With B13, the “log2 fold change of degron read counts” value under setting [1] came out at 3.64, the “log2 fold change of degron read counts” value under setting [2] came to 3.39, the “log2 fold change of degron read counts” value under setting [3] came out at 2.87 and the “log2 fold change of degron read counts” value (compound: thalidomide) worked out at 2.28.

B14: 46F_47T_49P_50I_52G_53H_54P_55F_67L_, Q9UKT9 (peptide)
chain: FTCPICGHPFTQKGNLLRHIKL
With B14, the “log2 fold change of degron read counts” value is, setting by setting: under setting [1], -1.82; under setting [2], -0.901; under setting [3], 0.0444; (compound: thalidomide) 0.479.

B15: 46F_47G_49P_50I_52G_53A_54P_55F_67L_, Q9UKT9 (peptide)
chain: FGCPICGAPFTQKGNLLRHIKL
Turning to B15, the “log2 fold change of degron read counts” value is, setting by setting: under setting [1], 3.74; under setting [2], 2.38; under setting [3], 1.84; (compound: thalidomide) 1.66.

B16: 46F_47W_49P_50I_52G_53A_54M_55F_67L_, Q9UKT9 (peptide)
chain: FWCPICGAMFTQKGNLLRHIKL
Consider B16, for which the “log2 fold change of degron read counts” value is 2.54 under setting [1], 2.77 under setting [2], 2 under setting [3] and 0.329 (compound: thalidomide).

B17: 46F_47H_49P_50I_52G_53A_54D_55F_67L_, Q9UKT9 (peptide)
chain: FHCPICGADFTQKGNLLRHIKL
Regarding B17, the “log2 fold change of degron read counts” value reads like this: under setting [1], -0.22; under setting [2], -0.857; under setting [3], 0.863; (compound: thalidomide) -0.761.

B18: 46F_47H_49D_50I_52G_53A_54P_55F_67L_, Q9UKT9 (peptide)
chain: FHCDICGAPFTQKGNLLRHIKL
For the sequence B18, the “log2 fold change of degron read counts” value was determined as 3.18 under setting [1], 2.85 under setting [2], 1.67 under setting [3] and 0.346 (compound: thalidomide).

B19: 46F_47G_49N_50I_52G_53A_54P_55F_67L_, Q9UKT9 (peptide)
chain: FGCNICGAPFTQKGNLLRHIKL
For the sequence B19, the “log2 fold change of degron read counts” value is 0.653 under setting [1], 0.355 under setting [2], 0.00441 under setting [3] and -0.248 (compound: thalidomide).

B20: 46F_47W_49P_50I_52G_53A_54P_55F_67L_, Q9UKT9 (peptide)
chain: FWCPICGAPFTQKGNLLRHIKL
With B20, the “log2 fold change of degron read counts” value is, setting by setting: under setting [1], 3.28; under setting [2], 3.35; under setting [3], 2.63; (compound: thalidomide) 1.37.

B21: 46F_47I_49N_50Q_52G_53A_54M_55F_67L_, Q9UKT9 (peptide)
chain: FICNQCGAMFTQKGNLLRHIKL
With B21, the “log2 fold change of degron read counts” value was -2.72 under setting [1], -2.75 under setting [2], -0.507 under setting [3] and -1.6 (compound: thalidomide).

B22: 46F_47S_49P_50I_52G_53H_54C_55F_67L_, Q9UKT9 (peptide)
chain: FSCPICGHCFTQKGNLLRHIKL
As to B22, the “log2 fold change of degron read counts” value is, setting by setting: under setting [1], -2.27; under setting [2], -2.66; under setting [3], -1.41; (compound: thalidomide) -1.81.

B23: 46F_47L_49N_50I_52G_53A_54H_55F_67L_, Q9UKT9 (peptide)
chain: FLCNICGAHFTQKGNLLRHIKL
On to B23, for which the “log2 fold change of degron read counts” value is, setting by setting: under setting [1], -1.65; under setting [2], -2; under setting [3], -0.489; (compound: thalidomide) -0.376.

B24: 46F_47F_49S_50V_52G_53H_54T_55F_67L_, Q9UKT9 (peptide)
chain: FFCSVCGHTFTQKGNLLRHIKL
Consider B24, for which the “log2 fold change of degron read counts” value was -1.42 under setting [1], -2.35 under setting [2], -2.3 under setting [3] and -2.45 (compound: thalidomide).

B25: 46F_47N_49N_50Q_52G_53A_54K_55F_67L_, Q9UKT9 (peptide)
chain: FNCNQCGAKFTQKGNLLRHIKL
B25: the “log2 fold change of degron read counts” value by setting is: under setting [1], -2.03; under setting [2], -2.67; under setting [3], -2.17; (compound: thalidomide) -1.99.

B26: 46F_47Q_49N_50Q_52G_53H_54Y_55F_67L_, Q9UKT9 (peptide)
chain: FQCNQCGHYFTQKGNLLRHIKL
For B26, the “log2 fold change of degron read counts” value was -3.07 under setting [1], -2.91 under setting [2], -2.9 under setting [3] and -2.48 (compound: thalidomide).

B27: 46F_47Y_49N_50Q_52G_53A_54T_55F_67L_, Q9UKT9 (peptide)
chain: FYCNQCGATFTQKGNLLRHIKL
As to B27, the “log2 fold change of degron read counts” value was -1.8 under setting [1], -0.678 under setting [2], -1.33 under setting [3] and -2.43 (compound: thalidomide).

B28: 46F_47H_49D_50Q_52G_53A_54W_55F_67L_, Q9UKT9 (peptide)
chain: FHCDQCGAWFTQKGNLLRHIKL
Turning to B28, the “log2 fold change of degron read counts” value was -2.39 under setting [1], -3.42 under setting [2], -2.72 under setting [3] and -2.68 (compound: thalidomide).
